PubChem BioAssay AID1159580 (chemical genetic matrix, 2015)
About 2,000 (36%) of roughly 5,500 compounds were called active. Roughly 18% stayed inconclusive and do not appear here. No stated cut-off is given here; in the data, active means normalized growth mostly below about 0.91 (no sharp cut-off); inconclusive means no clear call, values can overlap the other calls; inactive means mostly above about 0.92. This is one part of the list.

Assay: chemical genetic growth profiling, strain panel (AID 1159580);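 further: tested at 20 µM; growth read once vehicle control cultures reached saturation at 30 °C; 1 = growth at the plate median or of vehicle wells; lower values mean less growth of the strain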
Settings: S. cerevisiae deletion strains, growth OD

Measured: normalized growth

Cc1ccc2c(Cl)cc(Cl)c(O)c2n1
inactive: locus YAL021C, strain ccr4, active compounds read low 0.998 | locus YAL026C, strain drs2, active compounds read low 1.02 | locus YAL030W, strain snc1, active compounds read low 1.01 | locus YBL061C, strain skt5, active compounds read low 1.02 | locus YBR009C, strain hhf1, active compounds read low 1.02 | locus YBR023C, strain chs3, active compounds read low 1.02 | locus YBR171W, strain sec66, active compounds read low 1.04 | locus YBR231C, strain swc5, active compounds read low 1.03 | locus YBR279W, strain paf1, active compounds read low 1.02 | locus YCL011C, strain gbp2, active compounds read low 1.01 | locus YCL016C, strain dcc1, active compounds read low 1.02 | locus YCL069W, strain vba3, active compounds read low 1.01 | locus YCR088W, strain abp1, active compounds read low 1.02 | locus YDL005C, strain med2, active compounds read low 1.02 | locus YDL040C, strain nat1, active compounds read low 1.02 | locus YDR001C, strain nth1, active compounds read low 1.02 | locus YDR069C, strain doa4, active compounds read low 1.03 | locus YDR137W, strain rgp1, active compounds read low 1.06 | locus YDR159W, strain sac3, active compounds read low 1.02 | locus YDR195W, strain ref2 0.987 | locus YDR297W, strain sur2, active compounds read low 1.02 | locus YDR334W, strain swr1, active compounds read low 1.02 | locus YDR335W, strain msn5, active compounds read low 1.01 | locus YDR392W, strain spt3, active compounds read low 1.02 | locus YEL003W, strain gim4, active compounds read low 1.01 | locus YEL037C, strain rad23, active compounds read low 1.02 | locus YEL061C, strain CIN8 (second series), active compounds read low 1.01 | locus YER015W, strain faa2, active compounds read low 1.01 | locus YER016W, strain bim1, active compounds read low 1.02 | locus YER111C, strain swi4, active compounds read low 1.02 | locus YER155C, strain BEM2 (second series), active compounds read low 1.02 | locus YFR010W, strain ubp6, active compounds read low 1.01 | locus YGL167C, strain pmr1, active compounds read low 1.03 | locus YGL173C, strain kem1, active compounds read low 1.02 | locus YGL227W, strain vid30, active compounds read low 1.05 | locus YGL240W, strain doc1, active compounds read low 1.02 | locus YGL253W, strain hxk2, active compounds read low 1.01 | locus YHR013C, strain ard1, active compounds read low 1.04 | locus YHR027C, strain rpn1, active compounds read low 1.02 | locus YHR142W, strain chs7, active compounds read low 1.03 | locus YJL092W, strain hpr5, active compounds read low 1.02 | locus YJL095W, strain BCK1 (second series), active compounds read low 1.04 | locus YJL115W, strain asf1, active compounds read low 1.03 | locus YJL129C, strain trk1, active compounds read low 1.02 | locus YJL154C, strain vps35, active compounds read low 1.02 | locus YJL164C, strain tpk1, active compounds read low 1.02 | locus YJL166W, strain qcr8, active compounds read low 1.04 | locus YJL187C, strain SWE1, active compounds read low 0.999 | locus YKL160W, strain elf1, active compounds read low 1.02 | locus YKR026C, strain gcn3, active compounds read low 1.02 | locus YKR091W, strain srl3, active compounds read low 1.02 | locus YLL001W, strain dnm1, active compounds read low 1.02 | locus YLL026W, active compounds read low 0.999 | locus YLL041C, strain sdh2, active compounds read low 1.03 | locus YLR027C, strain aat2, active compounds read low 1.02 | locus YLR221C, strain rsa3, active compounds read low 1.01 | locus YLR258W, strain gsy2, active compounds read low 1.02 | locus YLR262C, strain YPT6 (second series), active compounds read low 1 | locus YLR320W, strain mms22, active compounds read low 1.03 | locus YLR342W, strain FKS1, active compounds read low 1.05 | locus YLR357W, strain rsc2, active compounds read low 1.04 | locus YLR370C, strain arc18, active compounds read low 1.02 | locus YLR384C, strain iki3, active compounds read low 1.03 | locus YML120C, strain ndi1, active compounds read low 1 | locus YMR058W, strain fet3, active compounds read low 1.01 | locus YMR125W, strain sto1, active compounds read low 1.02 | locus YMR129W, active compounds read low 1.01 | locus YMR205C, strain PFK2, active compounds read low 1.02 | locus YMR231W, strain pep5, active compounds read low 1.02 | locus YNL071W, strain lat1, active compounds read low 1.01 | locus YNL209W, strain ssb2, active compounds read low 1.01 | locus YNL248C, strain rpa49, active compounds read low 1.01 | locus YNL322C, strain KRE1 (second series), active compounds read low 1.03 | locus YNR049C, strain mso1, active compounds read low 1.03 | locus YOR001W, strain rrp6, active compounds read low 1.02 | locus YOR070C, strain gyp1, active compounds read low 1.03 | locus YOR080W, strain dia2, active compounds read low 1.02 | locus YOR083W, strain WHI5, active compounds read low 1.03 | locus YOR106W, strain vam3, active compounds read low 1.01 | locus YOR265W, strain rbl2, active compounds read low 1.01 | locus YOR270C, strain vph1, active compounds read low 1.02 | locus YOR290C, strain snf2, active compounds read low 1.03 | locus YPL051W, strain arl3, active compounds read low 1.01 | locus YPL078C, strain atp4, active compounds read low 1.01 | locus YPL106C, strain sse1, active compounds read low 1 | locus YPL240C, strain hsp82, active compounds read low 1.01
